# From PubChem BioAssay
# Active and inactive are the calls of the source.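 The calls were made as follows: active = signal rise over 3 SD above mean of control wells given weak agonist, in both repeats and first screen; inactive = the rest.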
# Tested on: TRPC4 (mouse), co-expressed with 5HT1a in HEK293
# Experiment: enhancement of serotonin-evoked TRPC4 response – cell-based, second counter screen, HEK293 TRPC4/5HT1a, Fluo-4, counter-screen for TRPC4 potentiator project, confirmation (AID 434979)
# Conditions: Fluo-4 calcium flux, at 10 µM, serotonin added at its EC20 dose; active compounds read high
SMILES,outcome,potentiation
Cc1cccn2c(CNCCc3ccccn3)c(C(=O)N3CCOCC3)nc12,inactive,
COc1ccc(/C=N/NC(=O)C2COc3ccccc3O2)cc1OC (centres undefined),inactive,
CN(C)CCNC(=O)c1c(NC(=O)c2ccccc2)sc2c1CCCC2,inactive,
Cc1ccccc1N1CC(O)(c2ccccc2)[N+]2=C1SCC2 (centres undefined),inactive,
CC(C)Cc1ccc(CN2CCCC(NC(=O)CCn3cnnn3)C2)cc1 (centres undefined),inactive,
CN1CCN(Cc2nc3c(c(=O)[nH]c(=O)n3C)n2Cc2c(F)cccc2Cl)CC1,,36.3% (active)
O=C(CC1C(=O)NCCN1Cc1cccc(Oc2ccccc2)c1)NCCc1ccccn1 (centres undefined),inactive,
CN(C)CCCN(C(=O)c1ccc(Cl)s1)c1nc2cc3c(cc2s1)OCO3,inactive,
Cc1cc(CSC(=N)N)c(CSC(=N)N)cc1C,inactive,
COC(=O)c1ccc(N2CCN(C)CC2)c(NC(=O)c2ccc(Br)o2)c1,inactive,
CCc1cc(OCCN(C)C)ccc1Cl,,37.3% (active)
C=CCn1c(/N=C/c2ccc(N(C)C)cc2)nc2ccccc21,,10.4% (active)
CCC1CCCCN1S(=O)(=O)c1ccc(C(=O)N(CCCN(C)C)c2nc3cc4c(cc3s2)OCO4)cc1 (centres undefined),inactive,
CCn1c(CN2CCN(Cc3ccc(C)cc3)C(CCO)C2)nc2ccccc21 (centres undefined),inactive,
O=C(NCc1ccccc1)C1=C[C@@H](C2CCCCC2)C[C@@H](OCc2ccc(CO)cc2)O1,inactive,
CCN1CCCC1CNS(=O)(=O)c1c(C)cc(C)cc1C (centres undefined),inactive,
CSc1ccc(C(=O)NCC(c2ccco2)N(C)C)cc1[N+](=O)[O-] (centres undefined),inactive,
Cc1ccc2nc(N(CCCN(C)C)C(=O)c3ccc(S(=O)(=O)N4CCc5ccccc5C4)cc3)sc2c1,inactive,
COc1ccccc1/C=C/CN1CCCC(CCC(=O)NCc2ccc(F)c(F)c2)C1 (centres undefined),inactive,
CC[C@@H](C)[C@H](CNC)NC[C@@H](Cc1cccc2ccccc12)NCCc1cccc(C(F)(F)F)c1,inactive,

SMILES,outcome,potentiation
CC(C)C1CC(CCNCc2ccc(N(C)C)cc2)(c2ccccc2)CCO1 (centres undefined),inactive,
Clc1cc(Cl)cc(C2=NC(Cc3ccccc3)CO2)c1 (centres undefined),inactive,
O=C(NCCc1cnc[nH]1)c1ccc(-c2ccccc2)cc1,inactive,
COCC1CCN(Cc2cn(-c3ccccc3F)nc2-c2cc(C)sc2C)CC1,inactive,
Cc1cc(C)cc(NC(=S)N2CCN(c3ncc(C(F)(F)F)cc3Cl)CC2)c1,inactive,
CC(C)C1CC(CCNCc2ccc3c(c2)OCO3)(c2ccccc2)CCO1 (centres undefined),inactive,
Cc1ccc(CNC(=O)C2CCCN(Cc3cnn(-c4ccccc4)c3-n3cccc3)C2)cc1 (centres undefined),inactive,
CN1CCN(c2ccc(NC(=O)COc3cccc4ccccc34)cc2)CC1,inactive,
COc1ccc(CSCCN)cc1Cl,inactive,
Cc1csc2c(N3CCN(C(=O)Nc4ccccc4)CC3)ncnc12,inactive,
CCOC(=O)C1(Cc2ccccc2)CCN(Cc2cn[nH]c2-c2ccccc2)CC1,inactive,
CCOc1ccccc1C1CC(c2ccc(Cl)cc2)Nc2nc(N)nn21 (centres undefined),inactive,
O=C(c1sc2ccccc2c1Cl)N(Cc1ccccc1)C1CCS(=O)(=O)C1 (centres undefined),inactive,
Cc1ccc(C)c(-n2cc(CNCCCn3cccn3)c(-c3ccccc3)n2)c1,inactive,
NC(=O)C1CCCN(CCc2ccccc2)C1 (centres undefined),inactive,
CCn1c(=O)c(C(=O)NNC(=O)c2ccccc2F)c(O)c2ccccc21,inactive,
O=C(NCc1ccccc1)C1=C[C@H](c2ccccc2)C[C@H](OCc2ccc(CO)cc2)O1,inactive,
O=C(CC1C(=O)NCCN1Cc1ccccc1C(F)(F)F)NCCc1ccccn1 (centres undefined),inactive,
CCn1c(N2CCN(S(=O)(=O)CC)CC2)nc2ccccc21,inactive,
